Test systems include EKVX NSCLC; SN12C renal; UO-31 renal; TK-10 renal; ACHN renal; CAKI-1 renal; A498 renal; CCRF-CEM leukemia; MOLT-4 leukemia; SR leukemia.
What all share (assay): NCI-60 one-dose screen, 48 h (100 = growth as untreated, 0 = no growth, -100 = all killed)
Conditions in all cases: 10 µM unless noted

About 83,000 compounds went through this panel and 20% of them were active in at least one assay; those are over-represented in the sample as a whole.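 Step 1: grow cells in 96-well plates. Step 2: add test compound at a single concentration. Step 3: incubate 48 h. Step 4: record percent growth.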 Values without a mark were called inactive. Active and inactive are the calls of the source. The calls were made as follows: active = growth percent below 10; inactive = the rest.

With `CCOC(=O)c1c(C)nc(C)c(C(=O)OCC)c1-c1cccnc1`, the growth in the test with EKVX NSCLC is 105%; in the test on SN12C renal, 109%; in the test on UO-31 renal, 94%; in the test on TK-10 renal, 121%; with ACHN renal, 99.5%; in the test on CAKI-1 renal, 106%. Further, the growth in the test on A498 renal is 125%; in the test with CCRF-CEM leukemia it was 102%; in the test with MOLT-4 leukemia, 54.8%; in the test with SR leukemia, 53.7%.
With `Nc1ccccc1-c1ccc([N+](=O)[O-])cc1`, the growth in the test with EKVX NSCLC was 74.6%; with SN12C renal, 60.3%; in the test with UO-31 renal, 43.3%; in the test with TK-10 renal it was 72.7%; in the test with ACHN renal, 46.1%; with CAKI-1 renal, 30.3%. The growth in the test on A498 renal was 75.9%; with CCRF-CEM leukemia, 24.6%; in the test on MOLT-4 leukemia, 30.5%; in the test with SR leukemia it was 34.8%.
For the compound `NC(=O)NN=C(C1CC1)C1CC1`, the growth in the test on EKVX NSCLC was 103%; with SN12C renal, 108%; with UO-31 renal it was 82.1%; in the test on TK-10 renal, 101%; in the test on ACHN renal, 95.4%; in the test on CAKI-1 renal, 103%. Moreover, the growth in the test with A498 renal was 107%; with CCRF-CEM leukemia, 125%; in the test on MOLT-4 leukemia, 82.8%; in the test with SR leukemia, 85.6%.
As to `CCC1=C(c2ccc(OC)cc2)C(C)Oc2cc(OC(C)=O)ccc21` (stereo not given), the growth in the test on EKVX NSCLC is 75%; with SN12C renal, 90.4%; with UO-31 renal it was 88.6%; in the test on TK-10 renal, 98.6%; with ACHN renal, 88%; in the test on CAKI-1 renal it was 74.9%. The growth in the test with A498 renal was 90.7%; with CCRF-CEM leukemia it was 63.5%; in the test with MOLT-4 leukemia, 76.7%; with SR leukemia, 53%.
For the compound `CCN(CC)CCNc1ccc(Cl)cc1Cl`, the growth in the test on EKVX NSCLC is 113%; in the test on SN12C renal it was 113%; with UO-31 renal it was 87.3%; in the test on TK-10 renal, 103%; in the test with ACHN renal, 113%; in the test on CAKI-1 renal it was 94.6%. In addition, the growth with A498 renal is 103%; in the test on CCRF-CEM leukemia, 104%; in the test on MOLT-4 leukemia it was 95.9%; in the test with SR leukemia, 95.1%.
For the compound `CN1CCCC1c1cccnc1` (stereo not given), the growth in the test with EKVX NSCLC is 123%; in the test with SN12C renal, 94.2%; in the test with UO-31 renal, 97%; in the test on TK-10 renal, 132%; in the test with ACHN renal, 99%; with CAKI-1 renal it was 120%. The growth with A498 renal is 94.1%; in the test on CCRF-CEM leukemia, 70%; with MOLT-4 leukemia, 101%; with SR leukemia it was 85.7%.
As to `c1ccc(N2CCN(c3nncc4ccccc34)CC2)nc1`, the growth is 110% in the test on EKVX NSCLC; 102% in the test on SN12C renal; 96% in the test with UO-31 renal; 105% in the test on TK-10 renal; 115% in the test with ACHN renal; 109% in the test on CAKI-1 renal. In addition, the growth was 97.8% in the test with A498 renal, 102% in the test on CCRF-CEM leukemia, 106% in the test with MOLT-4 leukemia and 103% with SR leukemia.
For the compound `Nc1ccc(C2=Nc3cccc4cccc(c34)S2)cc1`, the growth with EKVX NSCLC is 67.3%; with SN12C renal it was 94.2%; in the test on UO-31 renal it was 60.4%; with TK-10 renal, 88.3%; in the test on ACHN renal it was 81.3%; in the test with CAKI-1 renal it was 75.7%. Further, the growth is 55.9% with A498 renal, 68.4% in the test on CCRF-CEM leukemia, 82.2% in the test with MOLT-4 leukemia and 57.5% in the test on SR leukemia.
As for `Cc1ccc(C=C2C(Cl)=C(Cl)C(Cl)=C2Cl)cc1`, the growth with EKVX NSCLC is -10.6% (active); in the test with SN12C renal it was -43.4% (active); in the test on UO-31 renal, -88% (active); in the test on TK-10 renal, -44.6% (active); in the test with ACHN renal it was -54.8% (active); in the test on CAKI-1 renal it was -35.1% (active). The growth was -88.8% (active) in the test on A498 renal, -45.2% (active) in the test with CCRF-CEM leukemia, 18.3% in the test with MOLT-4 leukemia and 19% with SR leukemia.
Regarding `Cc1ccc(C(C)C)cc1NC(=O)Nc1ccc([N+](=O)[O-])cc1`, the growth in the test with EKVX NSCLC is 15.6%; in the test with SN12C renal, 10.9%; in the test with UO-31 renal, -0.838% (active); in the test with TK-10 renal, 16.8%; in the test with ACHN renal, 7.86% (active); with CAKI-1 renal, 10.5%. Moreover, the growth in the test with A498 renal was 7.54% (active); in the test on CCRF-CEM leukemia it was -14.5% (active); in the test on MOLT-4 leukemia, -23% (active); with SR leukemia, 3.13% (active).
On to `Cn1c(N)c(N=O)c(=O)[nH]c1=O`, for which the growth in the test on EKVX NSCLC was 98%; with SN12C renal, 101%; in the test with UO-31 renal, 82.5%; in the test with TK-10 renal, 101%; in the test with ACHN renal it was 100%; in the test with CAKI-1 renal it was 108%. Also, the growth with A498 renal was 111%; with CCRF-CEM leukemia it was 91.1%; in the test with MOLT-4 leukemia it was 96.3%; in the test with SR leukemia, 97.6%.
Turning to `O=C(/C=C/c1cccnc1)NCCCCC1CCCN(C(=O)c2ccccc2)C1` (stereo not given), the growth with EKVX NSCLC is 106%; in the test with SN12C renal, 38.3%; in the test with UO-31 renal, 39.9%; in the test with TK-10 renal, 103%; in the test on ACHN renal it was 73.7%; in the test with CAKI-1 renal, -15.7% (active). The growth in the test on A498 renal was 101%; in the test on CCRF-CEM leukemia, 41.5%; with MOLT-4 leukemia it was 43.8%; with SR leukemia it was 33%.
With `c1csc([C@@H]2C[C@@H]3Cc4ccc5ccccc5c4N2O3)c1`, the growth with EKVX NSCLC was 78.8%; in the test with SN12C renal it was 94.3%; in the test with UO-31 renal it was 70.2%; in the test with TK-10 renal it was 88.7%; in the test with ACHN renal it was 107%; in the test on CAKI-1 renal, 82.2%. For the same compound, the growth was 79.8% with A498 renal, 75.8% with CCRF-CEM leukemia, 78.3% in the test with MOLT-4 leukemia and 95.1% with SR leukemia.
In the case of `O=[N+]([O-])c1ccc(N/N=C\c2ccccc2[N+](=O)[O-])nc1`, the growth in the test with EKVX NSCLC was 101%; with SN12C renal it was 103%; in the test on UO-31 renal, 97.8%; in the test on TK-10 renal, 116%; with ACHN renal, 102%; in the test with CAKI-1 renal, 83%. Also, the growth in the test with A498 renal is 83.4%; in the test on CCRF-CEM leukemia it was 97.8%; with MOLT-4 leukemia it was 93.5%; in the test on SR leukemia it was 92.4%.

Values taken from PubChem BioAssay (NCI).
